Screening results deposited in PubChem BioAssay by National Center for Advancing Translational Sciences (NCATS).
Tau fibril FP: inhibitors of human tau fibril formation | P10636 | K18 P301L tau heparin fibrillization, Alexa594 FP, 6 h | 280,000 compounds, 0.39% hits | AID 1468 | Potency, µM (series often up to 57.7 µM), for inactives: at the highest dose activity, negative = inhibition, actives largely listed as inhibitors; further: potency means the concentration at half of the fitted maximal effect; on the % scale 0 is the no-effect control and ±100 the full control effect; nearly all actives have a fitted effect of over 55% in size
Target sequence (P10636 561-689 P618L limits assumed): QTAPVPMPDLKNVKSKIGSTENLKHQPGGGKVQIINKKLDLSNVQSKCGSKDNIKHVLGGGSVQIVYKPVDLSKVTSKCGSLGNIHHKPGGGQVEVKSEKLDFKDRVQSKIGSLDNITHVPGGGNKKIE
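Human K18 P301L fragment (15 uM unlabeled plus 0.24 uM Alexa 594-labeled) in 100 mM sodium acetate pH 7 with compound, aggregation induced by 20 uM heparin for 6 hr at 37 C. ThT (30 uM) added for 1 hr, then Alexa 594 FP read.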
KDM4E inh: blocks human JMJD2E demethylase activity; B2RXH2; 230,000 compounds, 1.6% hits; JMJD2E catalytic domain, FDH-coupled NADH fluorescence (FDH is formaldehyde dehydrogenase); Potency, µM (series often up to 57.1 µM), without a hit: at the highest dose activity change, negative = inhibition, usual class: inhibitors; active means well fitted inhibition curve with a large enough effect, not every such curve was filed as active; inconclusive means small, poorly fitted or top-dose-only effect, or another doubt; inactive means no such curve, though single readings can be large or run the other way;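 further: potency means the concentration at half of the fitted maximal effect; 0% = wells with enzyme and -100% = buffer wells without enzyme; nearly all actives have a fitted effect of over 50% in size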
Target sequence (B2RXH2 1-337 limits assumed): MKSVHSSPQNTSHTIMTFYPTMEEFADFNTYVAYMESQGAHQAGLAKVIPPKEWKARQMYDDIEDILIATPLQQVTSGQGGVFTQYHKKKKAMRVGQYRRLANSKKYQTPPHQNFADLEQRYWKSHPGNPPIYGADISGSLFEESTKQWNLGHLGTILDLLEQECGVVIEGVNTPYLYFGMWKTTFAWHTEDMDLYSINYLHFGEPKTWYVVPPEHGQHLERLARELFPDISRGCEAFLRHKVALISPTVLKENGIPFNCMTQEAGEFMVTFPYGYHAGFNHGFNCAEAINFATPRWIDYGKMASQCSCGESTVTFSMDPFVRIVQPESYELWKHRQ
CBFb-RUNX1 inh: blocks binding between human CBF-beta and RUNX1. AlphaScreen CBFb-His/RUNX1-biotin binding, biochemical. Potency, µM (top dose mostly 59.8 µM), for the others: at the top dose activity, negative = inhibition, usual class: inhibitors. 230,000 tested, under 10 active. AID 1477; further: % of control where 0% means no effect
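His-tagged CBF-beta and biotinylated RUNX1 (30 nM each) were premixed 20 min at room temperature, exposed to compound for 15 min, then given nickel-chelate and streptavidin AlphaScreen beads (50 ng each). After 90 min, AlphaScreen signal was read.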
Tau ThT inhib: inhibitors of human tau fibril formation, thioflavin T binding; P10636; recombinant tau K18 P301L, heparin-induced fibrillization, ThT fluorescence; Potency, µM (doses to about 57.4 µM), without a hit: at the highest dose activity, negative = inhibition, actives largely listed as inhibitors; 270,000 compounds, 2.1% hits; further: potency means the concentration at half of the fitted maximal effect; on the % scale 0 is the no-effect control and ±100 the full control effect; nearly all actives have a fitted effect of over 55% in size
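K18 P301L tau (15 uM + 0.24 uM Alexa 594-tagged), heparin 20 uM, NaOAc pH 7, 6 h 37 C; ThT 30 uM, 1 h RT, ex 450/em 510 nm.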
Tau fluor cs: counter-screen for tau fibril formation inhibitors; tau K18 P301L (four-repeat tau fragment) Alexa594 fluorescence, heparin fibrillization; Potency, µM (titrated, usually from 57.7 µM), inactives show at the highest dose activity change, negative = decrease; AID 1463; 280,000 compounds, 0.93% hits; further: potency means the concentration at half of the fitted maximal effect; on the % scale 0 is the no-effect control and ±100 the full control effect; nearly all actives have a fitted effect of over 55% in size
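Human K18 P301L tau (15 uM unlabeled plus 0.24 uM Alexa 594-labeled, final) in 100 mM sodium acetate pH 7 was mixed with compound and 20 uM heparin and incubated 6 hr at 37 C.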
LMNA splice mod: changes lamin A minigene splicing in HeLa cells; HeLa LMNA splicing GFP/RFP minigene ratio, 48 h; Potency, µM (highest dose often 46.1 µM), inactives show at the top dose ratio change, negative = inhibition, most hits filed as inhibitors; 200,000 compounds, 0.01% hits; active means well fitted inhibition curve with a large enough effect in the signal ratio, with a control signal flat, not every such curve was filed as active; inconclusive means small, poorly fitted or top-dose-only effect, or effect the other way, or a change in a side signal; the % refers to the signal ratio; further: potency means the concentration at half of the fitted maximal effect; on the % scale 0 is the no-effect control and ±100 the full control effect
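S3 HeLa cells stably expressing lamin A-EGFP splicing minigene plus DsRed2, 600 cells/well, 48 h compound exposure at 37C. Laser-scanning cytometry; analysed as GFP (500-530 nm)/RFP (575-640 nm) total intensity ratio; 0.5% DMSO vehicle.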
The depositor's hits bear a star; ? = inconclusive; · = no result shown; [ ] = another dose, or the depositor's remark. This is a sample that favours compounds with a hit; in the whole collection about 3.2% have one here. Unless noted, the call rests on the fitted dose curve; in most records, active means well fitted curve in the direction sought with a large enough effect; inconclusive means small, poorly fitted or top-dose-only effect, or another doubt; inactive means no such curve, though single readings can be large; an effect the other way counts as inactive or inconclusive.

SMILES | Tau fibril FP | KDM4E inh | CBFb-RUNX1 inh | Tau ThT inhib | Tau fluor cs | LMNA splice mod
Cc1ccc(-c2cc(C(=O)N/N=C/c3c[nH]c4ccccc34)[nH]n2)cc1 | ? | ? | -9% | ? | 16µM*[quencher] | ?
Cc1ccc(/C=C2\SC(=S)N(/N=C/c3cc([N+](=O)[O-])ccc3O)C2=O)o1 | ? | 5% | 1% | 18µM* | ? | ·
Cc1ccc(O)c(NC(=O)c2cccc(S(=O)(=O)N3CCCCC3)c2)c1 | 7% | 8% | 0% | ? | ? | -15%
CCc1nc2nc(C)cc(Nc3ccc(OC)cc3)n2n1 | -2% | · | · | -2% | 2% | ·
COc1ccc(/C=N/Nc2nc(-c3cccc(S(=O)(=O)N4CCCC4)c3)cs2)cc1OC | 10% | ? | 13% | ? | ? | ?
Cc1ccc(NC(=O)c2nnn(Cc3cccc(C(F)(F)F)c3)c2N)c(C)c1 | -5% | · | · | -13% | -17% | ·
O=C1c2ccccc2C(=O)N1/N=C/c1ccc(O)c(O)c1O | 6.3µM* | 2.2µM* | · | 4µM* | ? | ·
O=C(O)C(C(=O)/C=C/c1ccco1)=C1SCCS1 | ? | -23% | ? | 16µM* | -16% | 17%
CCOc1ccc(-n2nc(CO)c(C(=O)NCC(C)O)n2)cc1 (stereo unspecified) | 3% | · | · | 6% | 5% | ·
CC#CCN1c2ccccc2[C@]23C[C@@H](C(=O)OC)N(S(=O)(=O)c4ccc(C)cc4)C2=NC(C(=O)OC)=C(C(=O)OC)[C@H]13 | 1%[11.6 µM] | 3%[11.4 µM] | -7%[13.1 µM] | -5%[11.5 µM] | -14%[11.6 µM] | 13%[9.22 µM]
Cc1c(Cl)cccc1NC(=S)/C(=C(\[O-])c1ccc(Cl)s1)[n+]1ccccc1 | 2% | -8% | -18% | 2% | 4% | -21%
CC1=CC(=Nc2c(C)n(C)n(-c3ccccc3)c2=O)C=C(C)C1=O | ? | -39% | -6% | 11µM* | ? | ?
COc1cc(/C=C2/SC(=O)NC2=O)ccc1Oc1ccc([N+](=O)[O-])cc1[N+](=O)[O-] | -7% | 5% | 10% | 16µM* | ? | ·
COc1ccc(NS(=O)(=O)c2ccc3[nH]c(=O)ccc3c2)cc1OC | -18% | · | · | ? | 8.9µM*[quencher] | ?
Cc1nc(NC(=O)c2ccco2)sc1-c1csc(Nc2ccc(Cl)cc2)n1 | 10% | -14% | -12% | 7.1µM* | ? | ?
COc1ccc(N/C=C/C(=O)c2ccc3c(c2)OCO3)cc1OC | -5% | -17% | -6% | 5µM* | ? | 10%
O=S(=O)(Nc1ccc(N=Nc2ccccc2)cc1)c1ccccc1 | ? | 8% | ? | 16µM* | ? | -4%
Fc1ccc(/C=C\c2nccc3c2[nH]c2ccccc23)cc1 | 5% | ? | ? | ? | ? | ?
Nc1c(C(=O)c2ccccc2)sc2snc(SCC(=O)c3ccccc3)c12 | ? | ? | ? | 7.9µM* | ? | -9%
Oc1ccccc1C(Nc1nccs1)c1ccc2cccnc2c1O (stereo unspecified) | -3% | ? | · | 20µM* | ? | ·
COc1cc2c3nnc(-c4ccccc4)c-3cn(Cc3ccccc3F)c2cc1OC | 3% | 3.5µM* | 5% | 2% | -4% | -8%[46 µM]
CCOc1ccccc1NC(=O)C(OC(=O)c1ccc(O)cc1)c1ccccc1 (stereo unspecified) | 22µM* | -5% | -5% | 5% | ? | ?
COc1ccc(/C=C/C(=O)CC(=O)/C=C/c2cccc(O)c2OC)cc1O | -9% | · | ? | 1.3µM* | 8.9µM*[quencher] | ·
CC(C)CCOC(=O)/C=C/c1ccccc1 | · | · | 3%[21.7 µM] | · | · | ·
CC1(C)CC(=O)C2=C(C1)c1c(ccc3ccccc13)NC2c1cc([N+](=O)[O-])cc([N+](=O)[O-])c1O (stereo unspecified) | ? | 7% | -1% | 11µM* | ? | ·
